# Several values for one entry are separate records, joined by “and”; a condition that tells them apart may be missing. Equal entries are not always repeated. Records with an inconclusive call do not appear. Values without a mark were called inactive. Activity calls are given as the source filed them. Calls follow the shape of the dose curve; as a rule, active = well fitted cell-killing curve with a large enough effect; inconclusive = small, poorly fitted or top-dose-only effect, or effect the other way; inactive = no such curve, though single readings can be large or run the other way.
# Experiment: Viability qHTS for spleen associated tyrosine kinase inhibitor (SYKi) naive MV4-11 cells (AID 1963823); also: nearly all actives have a fitted effect of over 40% in size
# Settings: MV4-11 AML viability, CellTiter-Glo luminescence, 72 h; series mostly up to 45 µM; viability (% of control): at the top concentration
# From the text: Department of Medicine, Hematology/Oncology
# University Hospital Frankfurt, Germany.
# Trials have shown promising clinical activity of the selective SYK inhibitor entospletinib in patients with high expressing HOXA9/MEIS1 acute leukemias. As the development of resistance mechanisms is a common problem in the use of targeted drugs, we performed a chemical library screen to identify drug sensitivities in SYK inhibitor resistant AML cells. […] Glucocorticoids are potent immunosuppressants which work in part by inhibiting the transcription of cytokine genes.
# Described herein is a viability screen to look for activity in the SYK inhibitor naive cell line against four NCATS compound libraries (MIPE 5.0, NPC, NPACT, and Kinase) totaling 11372 compounds. Active hits were reacquired for confirmation and further secondary assay testing.
# SEQUENCE No. (e.g., 1, 2, 3, etc.); […] (e.g., Cells, Incubation, Reagent, etc.); VALUE; DESCRIPTION.
# 1; Media; 2uL; white, solid-bottom Corning assay plate.
# 2; Compounds; 23nL; Echo acoustic dispenser.
# 3; Cell; 5uL; 500 cells per well.
# 4: Incubation; 72hr; 37 C, 5% CO2, 95% humidity.
# 5; Reagent; 3uL; CellTiter-Glo reagent (Promega).
# 6; Incubation; 10min; room temperature.
# 7; Detection; Luminescence; ViewLux plate reader (PerkinElmer).
# NOTES (numbers refer to Sequence numbers above
# 1. Quantitative high-throughput screening (qHTS) of small molecule compounds was conducted on naive SYKi MV4-11 cell line.
# 2. Twenty-three nanoliter of small molecule compounds were added to each assay plates using the Echo acoustic dispenser (Beckman Coulter).
# 3. Cells were seeded into the assay plates at a final density of 500 cells in 5uL of media per well using the Multi-drop Combi dispenser.
# 4. Plates were covered with stainless steel gasketed lids and incubated for 72 hours at standard cell culture conditions.
# 5. Viability was assessed by adding 3uL of CellTiter-Glo detection reagent (Promega).
# 6. Plates were covered with gasket lids and incubated for 10 minutes at room temperature.
# 7. Luminescence was measured on a ViewLux plate reader (PerkinElmer).
# Potency is read from the fitted curve at half-maximal effect.
SMILES,viability (% of control),Potency
CCN(Cc1ccncc1)C(=O)C(CO)c1ccccc1 (stereo not given),87.9%,–
Clc1ccc2c(c1)C(N1CCNCC1)=Nc1ccccc1O2,81.6%,–
c1cnc2cc3c(cc2n1)C1CNCC3C1,–,inactive
COC(=O)Nc1nc2ccc(C(=O)c3ccccc3)cc2[nH]1,–,0.332 µM (active)
CCN1CCc2nc(N)oc2CC1,38.8%,–
O=c1ccc2ccc(OCCCCN3CCN(c4cccc5sccc45)CC3)cc2[nH]1,–,10.3 µM (active)
CC(C)C(=O)OC[C@H]1O[C@@H](n2ccc(N)nc2=O)[C@](C)(F)[C@@H]1OC(=O)C(C)C,67.7%,–
COc1cccc(-c2cn(-c3ccc(CCN4CCC(O)CC4)cc3)c3ncnc(N)c23)c1,–,2.06 µM (active)
O=[N+]([O-])c1cccc(S(=O)(=O)NCCNS(=O)(=O)c2cccc([N+](=O)[O-])c2)c1,64%,–
O=C(Nc1ccn(Cc2c(F)cccc2C(F)(F)F)n1)c1c(F)cccc1F,72.8% [at 9.25 µM],–
CNS(=O)(=O)c1ccccc1Nc1nc(Nc2ccc(N3CCN(C)CC3)cc2OC)ncc1Cl,–,0.0206 µM (active)
COc1cc(C(CO)C(OC2OC(CO)C(O)C(O)C2O)c2ccc(O)c(OC)c2)ccc1O (stereo not given),67.3% [at 17.3 µM],–
COC(=O)C1=CO[C@@H](O[C@@H]2O[C@H](CO)[C@@H](O)[C@H](O)[C@H]2O)[C@@H]2[C@@](C)(O)[C@@H](O)C[C@]12O,84.8% [at 17.3 µM],–
CC1(C)[C@@H](O[C@H]2O[C@H](C(=O)O)[C@@H](O)[C@H](O)[C@H]2O[C@@H]2O[C@H](C(=O)O)[C@@H](O)[C@H](O)[C@H]2O)CC[C@]2(C)[C@H]3C(=O)C=C4[C@@H]5C[C@@](C)(C(=O)O)CC[C@]5(C)CC[C@@]4(C)[C@]3(C)CC[C@@H]12,89.5% [at 17.3 µM],–
CC1=CC(=O)CC(C)(C)C1CCC(C)O[C@@H]1O[C@H](CO)[C@@H](O)[C@H](O)[C@H]1O (stereo not given in full),83.6%,–
CN1C/C=C/CCOc2cccc(c2)-c2ccnc(n2)Nc2cccc(c2)C1,–,0.417 µM (active)
Cc1coc2c1CC1OC1(C)CCC1OC1(C)C2 (stereo not given),67.5%,–
CC[C@H](C)n1cc(C)c2c(C(=O)NCc3c(C)cc(C)[nH]c3=O)cc(-c3ccc(N4CCNCC4)nc3)cc21,–,7.42 µM (active)
CCCN1CCN(c2ccc(C(=O)NC3(C(=O)NCC#N)CCCCC3)cc2)CC1,84.6%,–
CN(C)c1nc2c(Br)c(Br)c(Br)c(Br)c2[nH]1,–,11.6 µM (active)

SMILES,viability (% of control),Potency
Nc1nccc(Oc2ccc(NC(=O)c3c[nH]cc(-c4ccc(F)cc4)c3=O)cc2F)c1Cl,–,0.0295 µM (active)
CC(C)OP(=O)(CP(=O)(OC(C)C)OC(C)C)OC(C)C,84.1%,–
CCCCCCCCCCOCC(O)CN (stereo not given),–,23.7 µM (active)
CC(C)c1c(C(=O)Nc2ccccc2)c(-c2ccccc2)c(-c2ccc(F)cc2)n1CC[C@@H](O)C[C@@H](O)CC(=O)O,–,2.99 µM (active) and 1.93 µM (active) and 1.82 µM (active)
COc1cccc2c1C(=O)c1c(O)c3c(c(O)c1C2=O)C[C@@](O)(/C(CO)=N/NC(=O)CCCCCN1C(=O)C=CC1=O)C[C@@H]3O[C@H]1C[C@H](N)[C@H](O)[C@H](C)O1,–,0.132 µM (active)
COc1ccc(OC(=O)N(CC(=O)O)Cc2ccc(OCCc3nc(-c4ccccc4)oc3C)cc2)cc1,69%,–
Cc1ccccc1CN1C2=NCCN2C(=O)C2=C1CCN(Cc1ccccc1)C2,–,16.4 µM (active)
CC1(C)CO[C@@H](CC(=O)O)CN1,101%,–
O=C(CO)N1CCC(c2[nH]nc(-c3ccc(Cl)cc3)c2-c2ccncn2)CC1,–,2.31 µM (active)
CCCCOc1ccc(C(=O)Nc2ccc(F)cc2F)cc1,56.8%,–
CN1[C@@H]2CC[C@H]1CC(OC(=O)C(O)c1ccccc1)C2 (stereo not given in full),101%,–
COC1CC(O[C@H]2CC[C@]3(C)C4CC[C@]5(C)C(C6=CC(=O)OC6)=CCC56OC46CC[C@@H]3C2)OC(C)C1O[C@@H]1O[C@H](CO[C@@H]2O[C@H](CO)[C@@H](O)[C@H](O)[C@H]2O)[C@@H](O)[C@H](O)[C@H]1O (stereo not given in full),–,1.55 µM (active)
CCOc1ccn(-c2ccc(F)cc2)c(=O)c1C(=O)Nc1ccc(Oc2ccnc(N)c2Cl)c(F)c1,–,366 nM (active) and 525 nM (active)
C[C@@H]1O[C@@H](O[C@H]2[C@H](OC(=O)[C@]34CCC(C)(C)C[C@H]3C3=CCC5[C@@]6(C)C[C@@H](O)[C@@H](O[C@@H]7O[C@H](CO)[C@@H](O)[C@H](O)[C@H]7O)[C@@](C)(CO)C6[C@H](O)C[C@@]5(C)[C@]3(C)CC4)OC[C@H](O)[C@@H]2O)[C@H](O)[C@H](O[C@@H]2OC[C@](O)(CO)[C@H]2O)[C@H]1O[C@@H]1OC[C@@H](O)[C@H](O[C@H]2O[C@H](C)[C@@H](O)[C@H](O)[C@@H]2O)[C@H]1O (stereo not given in full),80.1% [at 9.25 µM],–
C=CCN1CCc2nc(N)sc2CC1,83%,–
CCCC1(CCC)CCC2(CCN(CCCN(CC)CC)C2)CC1,–,2.35 µM (active)
NC(=O)Nc1cc(-c2cccc(F)c2)sc1C(=O)NC1CCCNC1 (stereo not given),5.4%,–
Cc1ccnn1-c1ccc(C(=O)N2CCN(S(=O)(=O)c3ccc(Cl)c(C(F)(F)F)c3)CC2)cc1,73%,–
CCOc1ccccc1OCCN[C@H](C)Cc1ccc(OC)c(S(N)(=O)=O)c1,57.4%,–
Oc1cc(-c2nc(-c3ccccc3)[nH]c2-c2ccncc2)ccc1Cl,–,6.51 µM (active)

# From PubChem BioAssay (NCATS)
